Screens: PubChem BioAssay, The Scripps Research Institute Molecular Screening Center
An excerpt weighted towards active compounds, which were near 1.7% of everything screened.
LYPLA1 counter = LYPLA1 (human) inhibition in PME1 counter-screen; 320,000 tested, 0.16% active; recombinant LYPLA1, FP-Rh probe fluorescence polarization; AID 2174; inhibition, % at 5.9 µM;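 active = inhibition above the mean of all tested compounds plus 3 SD, set per campaign, cut at about 14% in these data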;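 also: inhibitors block serine hydrolase probe labeling of LYPLA1 so polarization falls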
Fam108B inh = counter-screen for RBBP9 inhibitors: inhibitors of mouse Fam108B | recombinant Fam108B, FP-Rh probe fluorescence polarization | inhibition, % at 9.51 µM | 300,000 tested, 0.33% active;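 active = inhibition above the screen mean inhibition plus 3 SD, computed separately per campaign, cut at about 18% in these data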;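 also: inhibitors lower polarization as less probe binds the enzyme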
LYPLA2 inh = blocks human lysophospholipase 2, a PME1 counter-screen; recombinant LYPLA2, FP-Rh probe fluorescence polarization; AID 2177; inhibition, % at 5.9 µM; 320,000 tested, 0.38% active;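 active = inhibition above the screen-wide mean plus 3 SD, limit set per campaign, cut at about 26% in these data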
PAD4 inh = PAD4 (human) enzyme inhibition | recombinant PAD4, RCA probe fluorescence polarization | 330,000 tested, 0.41% active | inhibition, % at 6.36 µM | AID 485272 | Q9UM07;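 active = percent inhibition above a cutoff equal to the mean of all tested compounds plus 3 SD, cut at about 15% in these data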
Target sequence (Q9UM07 whole entry, looked up): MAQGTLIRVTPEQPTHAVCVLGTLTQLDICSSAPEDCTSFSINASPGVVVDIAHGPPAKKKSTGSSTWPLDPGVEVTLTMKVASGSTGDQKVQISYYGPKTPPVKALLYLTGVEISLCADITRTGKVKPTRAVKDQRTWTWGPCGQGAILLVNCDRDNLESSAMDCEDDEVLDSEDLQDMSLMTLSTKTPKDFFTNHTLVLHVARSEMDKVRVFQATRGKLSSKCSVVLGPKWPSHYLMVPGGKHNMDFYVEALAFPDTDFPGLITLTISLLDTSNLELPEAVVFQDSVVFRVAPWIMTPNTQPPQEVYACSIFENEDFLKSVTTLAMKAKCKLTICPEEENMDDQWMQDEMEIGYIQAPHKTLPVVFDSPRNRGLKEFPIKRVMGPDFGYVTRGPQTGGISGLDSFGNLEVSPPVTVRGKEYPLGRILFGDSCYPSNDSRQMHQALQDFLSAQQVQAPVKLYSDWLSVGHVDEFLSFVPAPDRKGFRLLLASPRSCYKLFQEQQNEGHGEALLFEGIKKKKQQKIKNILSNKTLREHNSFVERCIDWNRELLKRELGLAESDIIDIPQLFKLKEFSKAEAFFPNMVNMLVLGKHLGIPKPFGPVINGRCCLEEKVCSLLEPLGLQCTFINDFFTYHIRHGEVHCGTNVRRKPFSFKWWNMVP
GSTO1 inh = GSTO1 inhibition, counter-screen for RBBP9 inhibitors | 300,000 tested, 1.1% active | recombinant GSTO1, activity-based probe fluorescence polarization | inhibition, % at 5.96 µM | P78417;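 active = inhibition above the campaign mean inhibition plus 3 SD, cut at about 35% in these data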
PME-1 primary = PME-1 (human) inhibition; inhibition, % at 5.9 µM; 320,000 tested, 0.53% active; Q9Y570; recombinant PME-1, FP-Rh probe fluorescence polarization;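 active = inhibition above the campaign mean of all compounds plus 3 SD, cut at about 26% in these data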;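 also: competitive labeling of PME-1 active site by serine hydrolase directed probe; inhibitors block probe labeling so polarization falls and inhibition rises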
PAD4 FP conf = confirmation of human PAD4 inhibitors; shares compounds with PAD4 inh; recombinant PAD4, RCA probe fluorescence polarization; inhibition, % at 6.36 µM; 1,200 tested, 28% active;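 active = mean inhibition across replicates above the hit cutoff set by the earlier primary screen, cut at about 15% in these data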;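 also: inhibitors block active-site labeling by the probe so polarization falls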
Hits are given with their value; - = inactive; . = not tested or not shown.

SMILES	LYPLA1 counter	Fam108B inh	LYPLA2 inh	PAD4 inh	GSTO1 inh	PME-1 primary	PAD4 FP conf
Cc1nonc1OC(C)CNc1ccc([N+](=O)[O-])cc1 (centres undefined)	-	-	-	56.0	-	-	-
Cc1c(C#N)c(N)nc2c3c(sc12)NC(=O)CC3c1ccc(Cl)cc1 (centres undefined)	-	-	-	-	-	-	.
CCCN1CCN(CCCNC(=O)C2CCN(c3nnc(-n4c(C)ccc4C)s3)CC2)CC1	-	-	-	17.5	-	-	-
CC(=O)C1=C(c2cccc([N+](=O)[O-])c2)N(C(C)=O)n2c(C)nnc2S1	-	-	-	18.5	-	-	23.2
CCc1ccc(OC)c(S(=O)(=O)NCc2cccs2)c1	-	.	-	-	.	-	.
O=C(Nc1ccccn1)C(=O)N1CCCCC1	-	-	-	36	-	-	-
Cc1ccc(S(=O)(=O)N2CCN(C(=S)NCC3CCCO3)CC2)cc1 (centres undefined)	-	-	-	-	-	-	.
COc1ccc(OC)c(N(C)S(=O)(=O)c2ccc3c(c2)N(C(C)=O)CCO3)c1	-	-	-	18.4	-	-	-
CCOC(=O)c1c(-c2ccccc2)csc1NC(=O)CSc1ccccc1	-	-	-	-	-	-	.
CC1Cc2ccccc2N1C(=O)CSc1nn2c(=O)c(C(C)(C)C)nnc2s1 (centres undefined)	-	-	-	15.2	-	-	-
C=CCn1c(NC)cc(=O)n(C)c1=O	-	-	-	20	-	-	-
CCc1ccc(/C=C/C(=O)c2cc(Br)ccc(=O)c2O)cc1	-	-	-	-	-	-	.
N#CCCN(Cc1ccccc1)C(=O)c1cccs1	-	-	-	31.1	-	-	-
Cc1ccc(NC2=C(NCCO)C(=O)c3ccccc3C2=O)cc1	-	-	-	39.6	48.8	-	-
CCC1(C)Cc2c(sc3nc(SC)[nH]c(=S)c23)CO1 (centres undefined)	-	-	-	35.7	-	-	27.0
CC/C(=N\NC(=O)CNC(=O)/C=C/c1ccc(OC)cc1)c1ccccc1	-	-	-	-	-	-	.
COc1ccc(S(=O)(=O)N(C(C)=O)c2ccc3oc(=O)sc3c2)cc1	-	-	-	22	-	-	-
CCOC(=O)c1ccc(NC(=O)CSC2=NC(=O)C(CC)C(=O)N2)cc1 (centres undefined)	-	-	-	21.0	-	-	19.7
O=C(N/N=C1\C/C(=N\NC(=O)c2ccncc2)c2ccccc21)c1ccncc1	-	-	-	44	56	-	-
COCCNC(=O)C(c1ccc(OC)cc1)N(C(=O)Cn1nnc2ccccc21)c1cccnc1 (centres undefined)	-	-	-	-	-	-	.
COc1ccc(CN(C)c2ccc(S(=O)(=O)N3CCN(C)CC3)cc2[N+](=O)[O-])cc1OC	-	.	-	-	.	-	.
O=C(NCc1cccnc1)NC1(C(F)(F)F)Oc2ccc(Cl)cc2O1 (centres undefined)	-	-	-	-	-	-	.
COC(=O)C1=C(C)N(CCCC(=O)O)C(=O)NC1c1cc2c(cc1[N+](=O)[O-])OCO2 (centres undefined)	-	-	-	-	-	-	.
Cc1[nH]c2ccccc2c1C(C#N)(C#N)C1C(=O)c2ccccc2C1=O	-	-	-	37.4	72.6	-	-
O=C1CC(NNc2nc3ccccc3s2)C(=O)N1c1ccccc1 (centres undefined)	-	-	-	-	-	-	.
SMILES	LYPLA1 counter	Fam108B inh	LYPLA2 inh	PAD4 inh	GSTO1 inh	PME-1 primary	PAD4 FP conf
O=C(CSc1nnc(CNC(=O)c2ccccc2)o1)Nc1ccc2c(c1)OCCO2	-	-	-	-	-	-	.
Cc1ccc(S(=O)(=O)/N=C2\C=C(Nc3ccc(O)cc3)C(=O)c3ccccc32)cc1	.	.	.	54.7	.	.	54.2
COc1cccc(C2=CC(c3ccc(OC)c(OC)c3)NC(=S)N2)c1 (centres undefined)	-	-	-	30.2	-	-	55.9
CNC(=O)c1c(C)[nH]c(=S)c(C#N)c1-c1ccco1	-	-	-	26	-	-	-
Cc1cc(C)c2[nH]c(O)c(N=Nc3ccc(C(=O)O)cc3)c2c1	-	-	-	-	-	-	.
CN(CCO)S(=O)(=O)c1ccc2c(c1)C(=NO)c1cc(S(=O)(=O)N(C)CCO)ccc1-2	-	-	-	14.8	-	-	-
COc1cccc(-c2nc(-c3ccc4c(c3)-c3ccccc3S4(=O)=O)c(-c3ccccc3)[nH]2)c1OC	-	-	-	-	-	-	.
O=C(CSc1nc2ccccc2o1)N/N=C/c1ccccc1	-	-	-	-	-	-	.
Cc1ccc(NC(=O)CN(C)C(=O)/C=C/c2cccs2)cc1	-	-	-	-	-	-	.
Cn1nnnc1Sc1ncnc2scc(-c3cc4ccccc4o3)c12	-	.	-	15.9	.	-	-
Fc1ccc(C[n+]2csc3ccccc32)cc1	-	-	-	21	-	-	34
CCN(CC)c1ccc(C=Nc2ccc(C)cc2C)c(O)c1	-	-	-	-	-	-	.
CCN1C(=O)[C@@H]2C(C(=O)c3cnccn3)=NN[C@@H]2C1=O	-	-	-	19.6	-	-	-
Cn1c(=O)c2nc(-c3ccc(Cl)cc3Cl)oc2c2ccccc21	-	-	-	-	-	-	.
COC(=O)c1cccc(NC(=O)CCc2c(C)noc2C)c1	-	.	-	31.4	.	-	-
COc1ccc(C(C(=O)NC2CCCC2)N(C(=O)c2ccoc2C)c2ccc(C)cc2)cc1 (centres undefined)	-	-	-	-	-	-	.
CC(CCc1ccccc1)NC(=O)CN1CCN(c2ccccc2)CC1 (centres undefined)	-	-	-	-	-	-	.
O=Cc1ccc(Sc2nnc(-c3ccccc3)o2)c([N+](=O)[O-])c1	-	-	-	24.2	-	-	23.7
CCOc1ccc(C2C3=C(CCCC3=O)Nc3ccc4ncccc4c32)cc1 (centres undefined)	-	-	-	-	-	-	.
O=[N+]([O-])c1ccccc1NCCNS(=O)(=O)c1ccc(Cl)cc1	-	-	-	-	-	-	.
COc1ccc2nc(SCC(=O)N3CCN(c4ccc(F)cc4)CC3)c(C#N)cc2c1	-	-	-	-	-	-	.
CC1=NN(c2ccc(C(=O)O)c(N)c2)C(=O)C1	-	-	-	24.7	63.0	-	16.6
Cc1ccc2c(c1)cc(CN(Cc1cccs1)C(=O)c1ccco1)c1nnnn12	-	-	-	30	-	-	-
CCc1c(C)sc(NC(=O)CN2CCN(C(=O)c3ccco3)CC2)c1C(=O)OC	-	-	-	-	-	-	.
CCOC(=O)c1c(-c2ccc(OC)cc2)csc1NC(=O)CSc1ccccc1	-	-	-	19.9	-	-	-
COc1cc2c(C#N)c(N3CCOCC3)nc(N)c2c(N)n1	-	-	-	18.2	-	-	-
